# Test results from PubChem BioAssay.
# Several values for one entry are separate records, joined by “and”; a condition that tells them apart may be missing. Equal entries are not always repeated. Results filed as inconclusive are left out. Activity calls are given as the source filed them. Rule as the data show it, unless noted: active = inhibition above about 80%; inactive = the rest.
# What was measured:
# [1] = protection against mutant huntingtin cytotoxicity, PC12 cells, LDH release (AID 1610); settings: PC12 mutant huntingtin toxicity, final LDH at 4 uM, stronger effect = lower value
# [2] = target: ATP-dependent translocase ABCB1 (Homo sapiens) (UniProt P08183); test: MDR1 (ABCB1) efflux transporter inhibition, cell-based (AID 377; in the data active = fluorescence slope change above about 50%); settings: MDR1-expressing cells, fluorescent substrate accumulation slope; stronger effect = higher value; concentration not given here
# Chain of ATP-dependent translocase ABCB1 (Homo sapiens) (P08183 whole entry, looked up): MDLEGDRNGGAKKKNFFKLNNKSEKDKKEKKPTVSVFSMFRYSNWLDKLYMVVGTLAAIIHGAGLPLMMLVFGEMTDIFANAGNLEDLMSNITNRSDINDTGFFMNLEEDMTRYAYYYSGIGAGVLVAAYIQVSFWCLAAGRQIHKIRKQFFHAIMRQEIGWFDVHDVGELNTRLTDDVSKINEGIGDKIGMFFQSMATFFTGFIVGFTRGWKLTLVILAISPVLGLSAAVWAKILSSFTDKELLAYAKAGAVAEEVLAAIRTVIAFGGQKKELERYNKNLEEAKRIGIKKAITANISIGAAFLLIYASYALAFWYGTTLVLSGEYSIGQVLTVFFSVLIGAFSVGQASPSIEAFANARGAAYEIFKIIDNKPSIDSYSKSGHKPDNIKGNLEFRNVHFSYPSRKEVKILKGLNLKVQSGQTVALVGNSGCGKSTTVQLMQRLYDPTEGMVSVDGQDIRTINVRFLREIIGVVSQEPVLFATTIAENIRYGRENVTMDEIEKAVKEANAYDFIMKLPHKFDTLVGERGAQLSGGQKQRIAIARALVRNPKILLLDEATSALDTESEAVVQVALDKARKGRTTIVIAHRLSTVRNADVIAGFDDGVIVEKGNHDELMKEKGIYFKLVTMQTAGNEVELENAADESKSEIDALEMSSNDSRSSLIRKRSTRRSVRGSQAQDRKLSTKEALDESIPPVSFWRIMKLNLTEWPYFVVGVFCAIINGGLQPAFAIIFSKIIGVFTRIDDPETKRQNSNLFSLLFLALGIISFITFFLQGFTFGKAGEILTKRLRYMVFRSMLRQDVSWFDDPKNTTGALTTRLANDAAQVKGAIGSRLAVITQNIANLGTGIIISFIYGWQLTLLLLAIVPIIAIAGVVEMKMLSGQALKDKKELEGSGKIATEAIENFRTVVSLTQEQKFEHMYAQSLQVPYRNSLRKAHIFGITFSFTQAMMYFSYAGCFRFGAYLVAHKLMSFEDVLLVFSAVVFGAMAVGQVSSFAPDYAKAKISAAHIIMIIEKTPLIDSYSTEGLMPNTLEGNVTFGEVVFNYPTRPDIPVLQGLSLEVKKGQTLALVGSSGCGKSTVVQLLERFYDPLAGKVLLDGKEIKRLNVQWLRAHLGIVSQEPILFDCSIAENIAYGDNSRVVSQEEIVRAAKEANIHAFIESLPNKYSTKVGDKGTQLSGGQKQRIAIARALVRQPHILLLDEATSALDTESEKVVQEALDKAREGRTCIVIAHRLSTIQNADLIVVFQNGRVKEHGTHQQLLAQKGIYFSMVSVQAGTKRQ
# [3] = inhibitors of Cryptococcus chitosan production, flow cytometry, Cibacron Brilliant Red staining (AID 1347148; call rule not given here;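 also: compound exposure lasted three days at 37 degrees C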); settings: Cryptococcus neoformans chitosan, stronger effect = lower value; at 10 µM unless noted
# [4] = CRL2098 osteosarcoma cell growth inhibition, synergistic combos for chromothripsis tumors, BGB or cisplatin IC20 combos (AID 1671454); settings: CRL2098 osteosarcoma cells, drug combinations, stronger effect = higher value;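 also: cells exposed for 96 h before readout; 0% = vehicle DMSO and 100% = killing by high DMSO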
# [5] = HD-MB03 medulloblastoma cell growth inhibition, synergistic combos for chromothripsis tumors, BGB or cisplatin IC20 combos (AID 1671455; in the data active = inhibition above about 83%;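 also: 0% = vehicle DMSO and 100% = high DMSO as cytotoxic control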); settings: HD-MB03 medulloblastoma cells, stronger effect = higher value
# [6] = UWB1.289 ovarian carcinoma cell growth inhibition, synergistic combos for chromothripsis tumors, BGB or cisplatin combos (AID 1671456); settings: UWB1.289 ovarian carcinoma cells, stronger effect = higher value;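 also: cells exposed to compound for four days; 0% = vehicle DMSO and 100% = killing by high DMSO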
# [7] = LFS_MB_2R medulloblastoma cell growth inhibition, synergistic combos for chromothripsis tumors, cisplatin combos (AID 1671457); settings: LFS_MB_2R medulloblastoma cells, stronger effect = higher value;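 also: cells exposed to compound for four days before readout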
# [8] = UWB1.289_BRCA1 ovarian cancer growth, cell-based, BGB or cisplatin combinations (AID 1671459); settings: UWB1.289 BRCA1 ovarian carcinoma, drug combinations, stronger effect = higher value
# [9] = human astrocyte viability loss, single and combined drugs, cytotoxicity control for chromothriptic childhood tumor combination screen, cell-based, BGB or cisplatin IC20 combos (AID 1671460); settings: Human astrocytes, drug combinations, stronger effect = higher value;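 also: cells exposed to compounds for 96 hours before viability readout; 0% = vehicle and 100% = killing control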
# [10] = modifiers of HSF1 nuclear foci, imaging, Selleck Cancer Library (AID 1347162; in the data active = plate-normalised HSF1 focus index below about 0.46); settings: human cells, at 10 µM; SSMD: measured here: HSF1 foci SSMD mean; cell count: measured here: cell number; plate-normalised HSF1 focus index: stronger effect = lower value
# [11] = Cy5 fluorescence interference with SSB-bound oligo, artefact control for HCV NS3 helicase inhibitor project, biochemical, NIH Clinical Collection, E. coli SSB (AID 743268; call rule not given here)
# [12] = tested on: Hepatitis C virus NS3 helicase; test: HCV NS3 helicase inhibitors, primary screen, biochemical, fluorescence polarization, NIH Clinical Collection (AID 743270; call rule not given here); settings: NS3 helicase binding to Cy5-dT15 DNA, stronger effect = higher value, concentration not given here
# [13] = target: Single-stranded DNA-binding protein (Escherichia coli (strain K12)) (UniProt P0AGE0); test: E. coli SSB displacement from DNA, counter-screen for HCV NS3 helicase inhibitor project, biochemical, fluorescence polarization, NIH Clinical Collection (AID 743271; in the data active = inhibition above about 28%); settings: stronger effect = higher value, concentration not given here
# [14] = fluorescence interference in NS3h assay format, artefact control for HCV NS3 helicase inhibitor project, biochemical, NIH Clinical Collection (AID 743272; call rule not given here;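 also: HCV NS3 helicase with a Cy5 labelled single stranded DNA probe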); settings: fluorescence interference counterscreen, stronger effect = lower value
# [15] = measured here: combination with BGB at IC20, at 0.5 µM
# [16] = measured here: combination with cisplatin at IC20, at 0.5 µM
# [17] = measured here: combo with BGB at IC20, at 0.5 µM
# [18] = measured here: combo with cisplatin at IC20, at 0.5 µM
# [19] = measured here: inhibition with BGB combination, at 0.05 µM
# [20] = measured here: inhibition with cisplatin combination, at 0.05 µM
# [21] = measured here: combination with cisplatin, at 0.5 µM
# [22] = measured here: combination with cisplatin, at 5 µM
# [23] = BGB combination, concentration series, at 5 µM
# [24] = cisplatin combination, concentration series, at 5 µM
# [25] = measured here: combo with BGB IC20, at 0.5 µM
# [26] = measured here: combo with cisplatin IC20, at 0.5 µM
smiles,measurement,setting,value
O=C1C=CC(=C(c2ccc(O)cc2)c2ccc(O)cc2)C=C1,normalised LDH release,[1],0.611
COc1c2ccoc2nc2c(OC)c(OCC(O)C(C)(C)O)ccc12 (stereo not drawn),fluorescence slope change,[2],3.7% (inactive)
CC(=O)c1c(O)c(C)c(O)c2c1OC1=CC(=O)C(C(C)=O)C(=O)C12C (stereo not drawn),normalised LDH release,[1],1.02
CCCC(=O)Nc1ncnc2c1ncn2[C@@H]1O[C@@H]2COP(=O)(O)O[C@H]2[C@H]1OC(=O)CCC,fold fluorescence,[3],10.2 [at 101.8 µM] (inactive)
NC(=O)c1cccc(N)c1,fold fluorescence,[3],5.59 [at 367.2 µM] (inactive)
CC(CCc1ccc(O)cc1)NCCc1ccc(O)c(O)c1 (stereo not drawn),fluorescence slope change,[2],19.4% (inactive)
O=C(O)c1cc([N+](=O)[O-])ccc1NCCCc1ccccc1,fold fluorescence,[3],4.56 [at 166.5 µM] (inactive)
N=c1ccn2c(n1)O[C@H]1[C@H](O)[C@@H](CO)O[C@H]12,inhibition,[4]; at 0.5 µM,32.1% (inactive)
same,inhibition,[4]; [15],-10.4%
same,inhibition,[4]; [16],52.4%
same,inhibition,[5]; at 0.5 µM,89.9% (active)
same,inhibition,[5]; [17],84%
same,inhibition,[5]; [18],91.1%
same,inhibition,[6]; at 0.5 µM,1.85% (inactive)
same,inhibition,[6]; [19],-40.2%
same,inhibition,[6]; [20],-14.8%
same,inhibition,[7]; at 0.5 µM,-10.7% (inactive)
same,inhibition,[7]; [21],6.24%
same,inhibition,[7]; [22],44.7%
same,inhibition,[8]; [23],22.3%
same,inhibition,[8]; at 0.5 µM,7.05% (inactive)
same,inhibition,[8]; [24],41.2%
same,inhibition,[9]; at 0.5 µM,27.9% (inactive)
same,inhibition,[9]; [25],22.9%
same,inhibition,[9]; [26],18.2%
COC1=C(OC)C(=O)C(C/C=C(\C)CC/C=C(\C)CC/C=C(\C)CC/C=C(\C)CC/C=C(\C)CC/C=C(\C)CC/C=C(\C)CC/C=C(\C)CC/C=C(\C)CCC=C(C)C)=C(C)C1=O,SSMD,[10],2.18
same,cell count,[10],7460
same,plate-normalised HSF1 focus index,[10],1.08 (inactive)
C[C@H]1C[C@H]2[C@@H]3CCC4=CC(=O)C=C[C@]4(C)[C@@]3(F)[C@@H](O)C[C@]2(C)[C@@]1(O)C(=O)CO,fluorescence slope change,[2],18% (inactive)
CC(C)C[C@H]1C(=O)N2CCC[C@H]2[C@]2(O)O[C@](NC(=O)[C@@H]3C=C4c5cccc6[nH]c(Br)c(c56)C[C@H]4N(C)C3)(C(C)C)C(=O)N12,fluorescence slope change,[2],115% (active)
COc1cc([C@@H]2c3cc4c(cc3[C@@H](O[C@@H]3O[C@@H]5CO[C@@H](c6cccs6)O[C@H]5[C@H](O)[C@H]3O)[C@H]3COC(=O)[C@H]23)OCO4)cc(OC)c1O,inhibition,[4]; at 0.5 µM,5.54% (inactive) and 23.7% (inactive)
same,inhibition,[4]; [15],22% and 28.7%
same,inhibition,[4]; [16],-12.5% and 10.8%
same,inhibition,[5]; at 0.5 µM,96.4% (active) and 98.5% (active)
same,inhibition,[5]; [17],94.6% and 97.5%
same,inhibition,[5]; [18],96.6% and 99.1%
same,inhibition,[6]; at 0.5 µM,18.6% (inactive) and 46.3% (inactive)
same,inhibition,[6]; [19],-23.8% and 2.23%
same,inhibition,[6]; [20],-2.66% and 12.3%
same,inhibition,[7]; at 0.5 µM,-16.4% (inactive) and -13.1% (inactive)
same,inhibition,[7]; [21],-12.1% and -0.448%
same,inhibition,[7]; [22],-6.88% and 18.4%
same,inhibition,[8]; [23],94.5% and 109%
same,inhibition,[8]; at 0.5 µM,16.2% (inactive) and 36.5% (inactive)
same,inhibition,[8]; [24],117% and 124%
same,inhibition,[9]; at 0.5 µM,47.8% (inactive) and 52.6% (inactive)
same,inhibition,[9]; [25],42.5% and 54.3%
same,inhibition,[9]; [26],28% and 33.1%
COc1cc(NS(C)(=O)=O)ccc1Nc1c2ccccc2nc2ccccc12,inhibition,[4]; at 0.5 µM,3.39% (inactive) and -17.2% (inactive)
same,inhibition,[4]; [15],5.83% and -2.6%
same,inhibition,[4]; [16],6.88% and -21.3%
same,inhibition,[5]; at 0.5 µM,89.9% (active) and 92.8% (active)
same,inhibition,[5]; [17],85.2% and 89.8%
same,inhibition,[5]; [18],93.1% and 93.7%
same,inhibition,[6]; at 0.5 µM,34.8% (inactive) and 27.8% (inactive)
same,inhibition,[6]; [19],-10.9% and -18.9%
same,inhibition,[6]; [20],5.17% and -0.785%
same,inhibition,[7]; at 0.5 µM,-7.33% (inactive) and -4.82% (inactive)
same,inhibition,[7]; [21],-3.1% and -25.3%
same,inhibition,[7]; [22],21% and 20.3%
same,inhibition,[8]; [23],79.6% and 77.5%
same,inhibition,[8]; at 0.5 µM,31% (inactive) and 27.1% (inactive)
same,inhibition,[8]; [24],109% and 107%
same,inhibition,[9]; at 0.5 µM,47.7% (inactive) and 54% (inactive)
same,inhibition,[9]; [25],46.6% and 56.1%
same,inhibition,[9]; [26],26.6% and 33.1%
CC(=O)[C@H]1CC[C@H]2[C@@H]3CCC4=CC(=O)CC[C@]4(C)[C@H]3CC[C@]12C,fluorescence slope change,[2],82.5% (active)
same,fluorescence ratio,[11],0.96 (inactive)
same,inhibition,[12],-6.73% (inactive)
same,inhibition,[13],1.44% (inactive)
same,fluorescence ratio,[14],0.92 (inactive)
C[C@H]1O[C@@H](O[C@H]2[C@@H](O)C[C@H](O[C@H]3[C@@H](O)C[C@H](O[C@H]4CC[C@@]5(C)[C@H](CC[C@@H]6[C@@H]5C[C@@H](O)[C@]5(C)[C@@H](C7=CC(=O)OC7)CC[C@]65O)C4)O[C@@H]3C)O[C@@H]2C)C[C@H](O)[C@@H]1O,fluorescence slope change,[2],24.1% (inactive)
NCCCCCCNS(=O)(=O)c1cccc2c(Cl)cccc12,fold fluorescence,[3],9.13 [at 132.5 µM] (inactive)
